# Measured values from PubChem BioAssay (NCI).
# About 79,000 compounds went through this panel and 15% of them were active in at least one assay; those are over-represented in the sample as a whole. Values without a mark were called inactive. Active and inactive are the calls of the source. No stated cut-off is given here; in the data, active means growth inhibition above about 70%; inactive means the rest.
# Assays:
# [1] = NCI Yeast Anticancer Drug Screen. Data for the rad52 strain (AID 147);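 further: 0% = growth of vehicle-treated control cultures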; conditions: S. cerevisiae rad52 mutant growth inhibition, stronger effect = higher value
# Outline: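 The repair-mutant yeast strain was incubated with compounds, then growth was read and inhibition derived relative to vehicle.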
# [2] = NCI Yeast Anticancer Drug Screen. Data for the wt1 strain (AID 149);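 further: 0% = growth of vehicle-treated wt1 cultures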; conditions: S. cerevisiae wt1 strain (SPY 50644) growth inhibition, stronger effect = higher value
# Outline: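 Readout: yeast growth inhibition, normalised to vehicle controls, in the wt1 strain exposed to test compounds.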
# [3] = NCI Yeast Anticancer Drug Screen. Data for the rad50EPP+ strain (AID 151);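 further: 0% = growth of vehicle-treated control cultures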; conditions: S. cerevisiae rad50 mutant strain, stronger effect = higher value
# Outline: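 Vehicle-normalised growth inhibition; rad50EPP+ yeast strain, altered in DNA damage repair, compound-treated.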
# [4] = NCI Yeast Anticancer Drug Screen. Data for the rad50 strain (AID 155);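 further: 0% = growth of vehicle-only cultures of the same strain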; conditions: S. cerevisiae rad50 strain growth inhibition, stronger effect = higher value
# Outline: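 Compounds were tested on a yeast strain with an engineered DNA damage repair alteration; the reported value is growth inhibition normalised to vehicle treatment.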
# [5] = NCI Yeast Anticancer Drug Screen. Data for the mec2-1 strain (AID 157); conditions: S. cerevisiae mec2-1 strain, stronger effect = higher value
# Outline: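 Mutant yeast (mec2-1) grown with compound; growth inhibition relative to vehicle control reported.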
# [6] = NCI Yeast Anticancer Drug Screen. Data for the rad14 strain (AID 159);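 further: 0% = growth of vehicle-treated control cultures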; conditions: S. cerevisiae rad14 strain growth inhibition, stronger effect = higher value
# Outline: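 Compound-treated yeast with a defined DNA-repair lesion; growth inhibition normalised to vehicle-treated cultures.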
# [7] = NCI Yeast Anticancer Drug Screen. Data for the sgs1 mgt1 strain (AID 161);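 further: 0% = growth of cultures given vehicle only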; conditions: S. cerevisiae sgs1 mgt1 strain, stronger effect = higher value
# Outline: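 Yeast cells carrying a defined DNA-repair defect were exposed to test compounds. Growth inhibition was measured relative to vehicle-treated controls.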
# [8] = NCI Yeast Anticancer Drug Screen. Data for the cln2 rad14 strain (AID 165);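 further: 0% = growth equal to vehicle treated cultures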; conditions: S. cerevisiae cln2 rad14 strain, stronger effect = higher value
# Outline: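 Readout is yeast growth inhibition versus vehicle-treated controls, using a strain with cln2 and rad14 alterations exposed to compound.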
# [9] = NCI Yeast Anticancer Drug Screen. Data for the bub3 strain (AID 167); conditions: S. cerevisiae bub3 mutant strain, stronger effect = higher value
# Outline: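 Growth of a checkpoint-deficient yeast mutant is measured after compound exposure. Values represent inhibition relative to vehicle.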
# [10] = NCI Yeast Anticancer Drug Screen. Data for the wt2 strain (AID 169);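 further: 0% = growth of vehicle-treated yeast cultures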; conditions: S. cerevisiae wt2 strain growth inhibition, stronger effect = higher value
# Outline: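 Against vehicle-treated controls, the growth of yeast exposed to each compound was compared, and the inhibition was recorded.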
# [11] = NCI Yeast Anticancer Drug Screen. Data for the mlh1 strain (AID 171);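 further: 0% = growth of vehicle-treated control cultures of the same strain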; conditions: S. cerevisiae mlh1 strain growth inhibition, stronger effect = higher value
# Outline: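 Measured: yeast growth. Reference: vehicle-treated controls. Organism: strain with a defined alteration affecting DNA damage repair or cell cycle control, treated with compound.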
# [12] = NCI Yeast Anticancer Drug Screen. Data for the sgs1 strain (AID 173);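 further: 0% = growth of vehicle-only control cultures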; conditions: S. cerevisiae sgs1 mutant, stronger effect = higher value
# Outline: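 Each compound was added to cultures of the altered yeast strain. Growth was recorded, and inhibition was derived by comparison with vehicle controls.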
# [13] = NCI Yeast Anticancer Drug Screen. Data for the mlh1 rad18 strain (AID 175); conditions: S. cerevisiae mlh1 rad18 strain growth inhibition, stronger effect = higher value
# Outline: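 Genetically defined yeast (DNA repair-deficient) exposed to compounds; growth inhibition determined relative to vehicle.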
# [14] = NCI Yeast Anticancer Drug Screen. Data for the rad18 strain (AID 177); conditions: S. cerevisiae rad18 mutant growth inhibition, stronger effect = higher value
# Outline: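 Vehicle-treated cultures served as the baseline for scoring compound-induced growth inhibition in DNA-repair-mutant yeast.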
# [15] = at 5.0 µM (retest, dose inferred, filed as 0.5)
# [16] = at 50.0 µM (retest, dose inferred, filed as 5.0)
compound,measurement,setting,value
CC1(C)C(C=O)=CCC1CC(N)=O (stereo unspecified),growth inhibition,[1]; at 1.2 µM,-1%
same,growth inhibition,[1]; at 3.7 µM,-1%
same,growth inhibition,[1]; at 11.0 µM,0%
same,growth inhibition,[1]; at 33.0 µM,7%
same,growth inhibition,[1]; at 100.0 µM,80% (active)
same,growth inhibition,[2]; at 1.2 µM,-1%
same,growth inhibition,[2]; at 3.7 µM,0%
same,growth inhibition,[2]; at 11.0 µM,2%
same,growth inhibition,[2]; at 33.0 µM,3%
same,growth inhibition,[2]; at 100.0 µM,29%
same,growth inhibition,[3]; at 1.2 µM,1%
same,growth inhibition,[3]; at 3.7 µM,-2%
same,growth inhibition,[3]; at 11.0 µM,0%
same,growth inhibition,[3]; at 33.0 µM,20%
same,growth inhibition,[3]; at 100.0 µM,93% (active)
same,growth inhibition,[4]; at 1.2 µM,-1%
same,growth inhibition,[4]; at 3.7 µM,-1%
same,growth inhibition,[4]; [15],-2%
same,growth inhibition,[4]; at 11.0 µM,-1%
same,growth inhibition,[4]; at 33.0 µM,1%
same,growth inhibition,[4]; [16],43%
same,growth inhibition,[4]; at 50.0 µM,98.5% (active)
same,growth inhibition,[4]; at 100.0 µM,40%
same,growth inhibition,[5]; at 1.2 µM,0%
same,growth inhibition,[5]; at 3.7 µM,2%
same,growth inhibition,[5]; [15],4%
same,growth inhibition,[5]; at 11.0 µM,1%
same,growth inhibition,[5]; at 33.0 µM,7%
same,growth inhibition,[5]; [16],39%
same,growth inhibition,[5]; at 50.0 µM,98% (active)
same,growth inhibition,[5]; at 100.0 µM,96% (active)
same,growth inhibition,[6]; at 1.2 µM,-3%
same,growth inhibition,[6]; at 3.7 µM,-2%
same,growth inhibition,[6]; at 11.0 µM,-3%
same,growth inhibition,[6]; at 33.0 µM,6%
same,growth inhibition,[6]; at 100.0 µM,99% (active)
same,growth inhibition,[7]; [15],-3%
same,growth inhibition,[7]; [16],-2%
same,growth inhibition,[7]; at 50.0 µM,87.3% (active)
same,growth inhibition,[8]; [15],-3%
same,growth inhibition,[8]; [16],4%
same,growth inhibition,[8]; at 50.0 µM,38.4%
same,growth inhibition,[9]; at 1.2 µM,-3%
same,growth inhibition,[9]; at 3.7 µM,-7%
same,growth inhibition,[9]; [15],-19%
same,growth inhibition,[9]; at 11.0 µM,-2%
same,growth inhibition,[9]; at 33.0 µM,-5%
same,growth inhibition,[9]; [16],-8%
same,growth inhibition,[9]; at 50.0 µM,99.2% (active)
same,growth inhibition,[9]; at 100.0 µM,93% (active)
same,growth inhibition,[10]; at 1.2 µM,-1%
same,growth inhibition,[10]; at 3.7 µM,1%
same,growth inhibition,[10]; at 11.0 µM,4%
same,growth inhibition,[10]; at 33.0 µM,9%
same,growth inhibition,[10]; at 100.0 µM,83% (active)
same,growth inhibition,[11]; at 1.2 µM,2%
same,growth inhibition,[11]; at 3.7 µM,0%
same,growth inhibition,[11]; at 11.0 µM,4%
same,growth inhibition,[11]; at 33.0 µM,9%
same,growth inhibition,[11]; at 100.0 µM,96% (active)
same,growth inhibition,[12]; at 1.2 µM,-1%
same,growth inhibition,[12]; at 3.7 µM,4%
same,growth inhibition,[12]; at 11.0 µM,6%
same,growth inhibition,[12]; at 33.0 µM,23%
same,growth inhibition,[12]; at 100.0 µM,99% (active)
same,growth inhibition,[13]; [15],-6%
same,growth inhibition,[13]; [16],71% (active)
same,growth inhibition,[13]; at 50.0 µM,88.7% (active)
same,growth inhibition,[14]; at 1.2 µM,0%
same,growth inhibition,[14]; at 3.7 µM,0%
same,growth inhibition,[14]; at 11.0 µM,22%
same,growth inhibition,[14]; at 33.0 µM,6%
same,growth inhibition,[14]; at 100.0 µM,54%
COc1ccc(N2C(=O)CC(Cl)C2=O)cc1 (stereo unspecified),growth inhibition,[1]; at 1.2 µM,-10%
same,growth inhibition,[1]; at 3.7 µM,-9%
same,growth inhibition,[1]; at 11.0 µM,10%
same,growth inhibition,[1]; at 33.0 µM,80% (active)
same,growth inhibition,[1]; at 100.0 µM,99% (active)
same,growth inhibition,[2]; at 1.2 µM,-1%
same,growth inhibition,[2]; at 3.7 µM,10%
same,growth inhibition,[2]; at 11.0 µM,16%
same,growth inhibition,[2]; at 33.0 µM,70% (active)
same,growth inhibition,[2]; at 100.0 µM,100% (active)
same,growth inhibition,[3]; at 1.2 µM,-9%
same,growth inhibition,[3]; at 3.7 µM,-18%
same,growth inhibition,[3]; at 11.0 µM,22%
same,growth inhibition,[3]; at 33.0 µM,66%
same,growth inhibition,[3]; at 100.0 µM,99% (active)
same,growth inhibition,[4]; at 1.2 µM,-16%
same,growth inhibition,[4]; at 3.7 µM,-11%
same,growth inhibition,[4]; [15],-128%
same,growth inhibition,[4]; at 11.0 µM,15%
same,growth inhibition,[4]; at 33.0 µM,79% (active)
same,growth inhibition,[4]; [16],96% (active)
same,growth inhibition,[4]; at 50.0 µM,99.2% (active)
same,growth inhibition,[4]; at 100.0 µM,99% (active)
same,growth inhibition,[5]; at 1.2 µM,-7%
same,growth inhibition,[5]; at 3.7 µM,-5%
same,growth inhibition,[5]; [15],-44%
same,growth inhibition,[5]; at 11.0 µM,-6%
same,growth inhibition,[5]; at 33.0 µM,64%
same,growth inhibition,[5]; [16],36%
same,growth inhibition,[5]; at 50.0 µM,99.5% (active)
same,growth inhibition,[5]; at 100.0 µM,100% (active)
same,growth inhibition,[6]; at 1.2 µM,-6%
same,growth inhibition,[6]; at 3.7 µM,1%
same,growth inhibition,[6]; at 11.0 µM,13%
same,growth inhibition,[6]; at 33.0 µM,98% (active)
same,growth inhibition,[6]; at 100.0 µM,100% (active)
same,growth inhibition,[7]; [15],-56%
same,growth inhibition,[7]; [16],59%
same,growth inhibition,[7]; at 50.0 µM,95.5% (active)
same,growth inhibition,[8]; [15],-60%
same,growth inhibition,[8]; [16],8%
same,growth inhibition,[8]; at 50.0 µM,97% (active)
same,growth inhibition,[9]; at 1.2 µM,-15%
same,growth inhibition,[9]; at 3.7 µM,-8%
same,growth inhibition,[9]; [15],-75%
same,growth inhibition,[9]; at 11.0 µM,1%
same,growth inhibition,[9]; at 33.0 µM,92% (active)
same,growth inhibition,[9]; [16],69%
same,growth inhibition,[9]; at 50.0 µM,97.9% (active)
same,growth inhibition,[9]; at 100.0 µM,100% (active)
same,growth inhibition,[10]; at 1.2 µM,-4%
same,growth inhibition,[10]; at 3.7 µM,-1%
same,growth inhibition,[10]; at 11.0 µM,37%
same,growth inhibition,[10]; at 33.0 µM,99% (active)
same,growth inhibition,[10]; at 100.0 µM,100% (active)
same,growth inhibition,[11]; at 1.2 µM,-14%
same,growth inhibition,[11]; at 3.7 µM,-10%
same,growth inhibition,[11]; at 11.0 µM,-10%
same,growth inhibition,[11]; at 33.0 µM,40%
same,growth inhibition,[11]; at 100.0 µM,100% (active)
same,growth inhibition,[12]; at 1.2 µM,-3%
same,growth inhibition,[12]; at 3.7 µM,0%
same,growth inhibition,[12]; at 11.0 µM,24%
same,growth inhibition,[12]; at 33.0 µM,93% (active)
same,growth inhibition,[12]; at 100.0 µM,99% (active)
same,growth inhibition,[13]; [15],-137%
same,growth inhibition,[13]; [16],32%
same,growth inhibition,[13]; at 50.0 µM,97.1% (active)
same,growth inhibition,[14]; at 1.2 µM,-12%
same,growth inhibition,[14]; at 3.7 µM,-10%
same,growth inhibition,[14]; at 11.0 µM,1%
same,growth inhibition,[14]; at 33.0 µM,38%
same,growth inhibition,[14]; at 100.0 µM,99% (active)
